In the supplement of paper PMC3414501:
Where a name gives a salt, the structure may show the parent alone.

system: S. cerevisiae AD1-9 (efflux-pump deficient), vegetative growth in YPD; assay: growth sensitivity score (doubling time z-score vs DMSO controls); higher = slower growth, strongly negative scores also mark growth inhibition (complete suppression), active = hit call of the paper
Outline: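 Yeast (Saccharomyces cerevisiae BY4741 and AD1-9) was grown in rich medium in microtiter plates from a starting OD600 of 0.065, with optical density read every 15 min over 24 hours. The growth sensitivity score was the difference between compound and solvent-only means, divided by the solvent-only standard deviation. Every experiment had eight solvent-only wells.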

| Compound | growth sensitivity score |
| --- | --- |
| NC1CCN(c2cccc(Cl)n2)CC1 (stock concentration (mM, diluted 1:100): 10) | -0.47 (inactive) |
| O=C1[C@H]2CCCC[C@H]2C(=O)N1CCCCN1CCN(c2nsc3ccccc23)CC1 [Perospirone hydrochloride] (stock concentration (mM, diluted 1:100): 9.4) | 2.19 (active) |
| COCC1=C(C(=O)OC(C)OC(=O)OC(C)C)N2C(=O)[C@@H](NC(=O)/C(=N\OC)c3csc(N)n3)[C@H]2SC1 (stereo partly specified) [Cefpodoxime proxetil] (stock concentration (mM, diluted 1:100): 7.7) | -0.15 (inactive) |
| CC(=O)NCCCCCCNC(C)=O [Hexamethylene bisacetamide] (stock concentration (mM, diluted 1:100): 10) | 1.99 (inactive) |
| NC(N)=Nc1nc(CSCC/C(N)=N/S(N)(=O)=O)cs1 [Famotidine] (stock concentration (mM, diluted 1:100): 10) | -2.06 |
| CNCC[C@@H](Oc1ccccc1C)c1ccccc1 [Atomexetine hydrochloride] (stock concentration (mM, diluted 1:100): 8.7) | 5.57 (active) |
| COc1cc(N)c(Cl)cc1C(=O)NC1CCN(CCCOc2ccc(F)cc2)CC1OC (stereo unspecified) [Cisapride] (stock concentration (mM, diluted 1:100): 10.5) | 8.05 (active) |
| CC[N+](C)(CC)CCOC(=O)C(O)(c1ccccc1)C1CCCCC1 (stereo unspecified) [Oxyphenonium bromide] (stock concentration (mM, diluted 1:100): 10) | -1.02 (inactive) |
| CC(C)NCC(O)COc1ccc(COCCOC(C)C)cc1 (stereo unspecified) [Bisoprolol fumarate] (stock concentration (mM, diluted 1:100): 8.5) | -0.36 (inactive) |
| CC(=O)[C@]1(O)Cc2c(O)c3c(c(O)c2[C@@H](O[C@H]2C[C@H](N)[C@H](O)[C@H](C)O2)C1)C(=O)c1ccccc1C3=O [Idarubicin hydrochloride] (stock concentration (mM, diluted 1:100): 9.3) | 174 (active) |
| COC(=O)C1=C(C)NC(C)=C(C(=O)OC2CCCN(Cc3ccccc3)C2)C1c1cccc([N+](=O)[O-])c1 (stereo unspecified) [Benidipine hydrochloride] (stock concentration (mM, diluted 1:100): 6) | -3.4 |
| O=c1c(-c2ccccc2)c1-c1ccccc1 [Diphenylcyclopropenone] (stock concentration (mM, diluted 1:100): 10) | 110 (active) |
| CC(Oc1c(Cl)cccc1Cl)C1=NCCN1 (stereo unspecified) [Lofexidine hydrochloride] (stock concentration (mM, diluted 1:100): 10) | -0.79 (inactive) |
| Clc1cccc(Cl)c1NC1=NCCN1 [Clonidine] (stock concentration (mM, diluted 1:100): 10) | -1.44 (inactive) |
| O=C(O)COCCN1CCN([C@H](c2ccccc2)c2ccc(Cl)cc2)CC1 [Levocetirizine] (stock concentration (mM, diluted 1:100): 10.7) | -1.54 (inactive) |
| C=CC1=C(C(=O)O)N2C(=O)[C@@H](NC(=O)/C(=N\OCC(=O)O)c3csc(N)n3)[C@H]2SC1 [Cefixime trihydrate] (stock concentration (mM, diluted 1:100): 10) | -1.39 (inactive) |
| C[N+]1(C)CCC(OC(=O)C(O)(c2ccccc2)C2CCCC2)C1 (stereo unspecified) [Glycopyrrolate] (stock concentration (mM, diluted 1:100): 10) | -0.14 (inactive) |
| Cc1cccc(Nc2ccncc2S(=O)(=O)NC(=O)NC(C)C)c1 [Torasemide] (stock concentration (mM, diluted 1:100): 9.9) | -2.4 |

| Compound | growth sensitivity score |
| --- | --- |
| Cc1c(O)c(=O)ccn1C [Deferiprone] (stock concentration (mM, diluted 1:100): 10) | -1.63 (inactive) |
| CC1CNc2c(cccc2S(=O)(=O)N[C@@H](CCCNC(=N)N)C(=O)N2CC[C@@H](C)C[C@@H]2C(=O)O)C1 (stereo partly specified) [Argatroban] (stock concentration (mM, diluted 1:100): 10.1) | -2.07 |
| O=c1[nH]cnc2c1ncn2[C@H]1CC[C@@H](CO)O1 [Didanosine] (stock concentration (mM, diluted 1:100): 10.1) | -1.72 (inactive) |
| Cc1[nH]cnc1CN1CCc2c(c3ccccc3n2C)C1=O [Alosetron hydrochloride] (stock concentration (mM, diluted 1:100): 8.9) | -0.69 (inactive) |
| C[C@@H]1C[C@H]2[C@@H]3CCC4=CC(=O)C=C[C@]4(C)[C@@]3(F)[C@@H](O)C[C@]2(C)[C@H]1C(=O)CO [Desoximetasone] (stock concentration (mM, diluted 1:100): 10) | 2.17 (active) |
| NC1CCN(c2nc3c(cc2F)c(=O)c(C(=O)O)cn3-c2ccc(F)cc2F)C1 (stereo unspecified) [Tosufloxacin tosylate] (stock concentration (mM, diluted 1:100): 7) | 1.02 (inactive) |
| CN(C)CCN(Cc1ccccc1)c1ccccn1 [Tripelennamine hydrochloride] (stock concentration (mM, diluted 1:100): 10) | 0.66 (inactive) |
| CN1[C@@H]2CC[C@H]1C[C@@H](OC(=O)c1c[nH]c3ccccc13)C2 [Tropisetron hydrochloride] (stock concentration (mM, diluted 1:100): 7.7) | -2.07 |
| CCCc1nc(C)c2c(=O)nc(-c3cc(S(=O)(=O)N4CCN(CC)CC4)ccc3OCC)[nH]n12 [Vardenafil citrate] (stock concentration (mM, diluted 1:100): 7.2) | 0.43 (inactive) |
| CC(C)/N=c1\cc2n(-c3ccc(Cl)cc3)c3ccccc3nc-2cc1Nc1ccc(Cl)cc1 [Clofazimine] (stock concentration (mM, diluted 1:100): 10) | 108 (active) |
| CC[C@H]1OC(=O)[C@H](C)[C@@H](O[C@H]2C[C@@](C)(OC)[C@@H](O)[C@H](C)O2)[C@H](C)[C@@H](O[C@@H]2O[C@H](C)C[C@H](N(C)C)[C@H]2O)[C@](C)(OC)C[C@@H](C)C(=O)[C@H](C)[C@@H](O)[C@]1(C)O [Clarithromycin] (stock concentration (mM, diluted 1:100): 10) | -1.97 (inactive) |
| C[C@]12CC[C@@H]3c4ccc(O)cc4CC[C@H]3[C@@H]1CC[C@@H]2O [Beta-Estradiol] (stock concentration (mM, diluted 1:100): 10) | 10.3 (active) |
| CN(CCO)CC(O)Cn1cnc2c1c(=O)n(C)c(=O)n2C (stereo unspecified) [Xanthinol nicotinate] (stock concentration (mM, diluted 1:100): 10) | 0.36 (inactive) |
| CC(=O)O[C@H]1C[C@@H]2CC[C@@H]3[C@H](CC[C@@]4(C)[C@H]3C[C@H]([N+]3(C)CCCCC3)[C@@H]4OC(C)=O)[C@@]2(C)C[C@@H]1N1CCCCC1 [Vecuronium bromide] (stock concentration (mM, diluted 1:100): 10) | -5.36 |
| CO[C@H]1/C=C/O[C@@]2(C)Oc3c(C)c(O)c4c(c3C2=O)C2=NC3(CCN(CC(C)C)CC3)NC2=C(NC(=O)/C(C)=C\C=C\[C@H](C)[C@H](O)[C@@H](C)[C@@H](O)[C@@H](C)[C@H](OC(C)=O)[C@@H]1C)C4=O [Rifabutin] (stock concentration (mM, diluted 1:100): 10) | 1.43 (inactive) |
| COc1ccc2[nH]c([S+]([O-])Cc3ncc(C)c(OC)c3C)nc2c1 (stereo unspecified) [Omeprazole] (stock concentration (mM, diluted 1:100): 10) | -3.25 |
| CC=CC(=O)N(CC)c1ccccc1C [Crotamiton] (stock concentration (mM, diluted 1:100): 10.3) | 0.99 (inactive) |
| O=C(CCNNC(=O)c1ccncc1)NCc1ccccc1 [Nialamide] (stock concentration (mM, diluted 1:100): 10) | -0.06 (inactive) |
